Sampled rows, rich in hits. Any-hit rate of the full collection: about 2.1%.
NSD2 inh: NSD2 histone methyltransferase inhibitors, primary screen, biochemical, AlphaScreen, single concentration, set 2; AID 743445, 2014; inhibition, % at 12.5 µM; 0.54% of 310,000 active; NSD2 peptide methylation, 120 min; in the data active = inhibition above about 50%
PfHsp90 set2: growth inhibition of PfHsp90-expressing yeast, primary screen, antimalarial PfHsp90 inhibitor project, S. cerevisiae, BacTiter-Glo luminescence, single point, set 2. BacTiter-Glo ATP, 48 h; yeast lacking PDR1 and PDR3 efflux regulators. inhibition, % at 9.4 µM. 0.32% of 310,000 active. AID 504621, 2011;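 active = every replicate shows inhibition above about 80%, whatever the replicate mean, limit read from the data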
CASP6 VEID inh: human caspase-6 inhibitors, primary screen, biochemical, VEID-R110 fluorescence, single point, set 2; inhibition, % at 12.5 µM; purified caspase-6, Z-VEID-R110 cleavage fluorescence; 0.53% of 350,000 active; P55212;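 active = mean inhibition across replicates at least about 35%, with every replicate also reaching that limit, limit read from the data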
Target sequence (P55212 24-179 limits assumed): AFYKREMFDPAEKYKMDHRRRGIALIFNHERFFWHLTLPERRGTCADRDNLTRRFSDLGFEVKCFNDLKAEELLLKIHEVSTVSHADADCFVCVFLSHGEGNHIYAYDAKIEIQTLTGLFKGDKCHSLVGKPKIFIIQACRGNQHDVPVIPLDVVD
Target sequence (P55212 194-293 limits assumed): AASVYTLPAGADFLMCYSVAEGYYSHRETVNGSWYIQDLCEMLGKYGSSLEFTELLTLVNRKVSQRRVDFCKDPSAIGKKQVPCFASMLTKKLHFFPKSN
ARNT-TACC3 inh: disruptors of ARNT/TACC3 protein interaction, primary screen, biochemical, AlphaScreen, single concentration. Transforming acidic coiled-coil-containing protein 3 (Homo sapiens), Q9Y6A5. AlphaScreen His-ARNT PAS-B/GST-TACC3 binding, luminescence; TACC3 fragment carries E629A point mutation. inhibition, % at 9.99 µM. 0.66% of 390,000 active. AID 623870, 2012;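 active = mean inhibition of replicates at least 50% and at least half of replicates each reaching 50%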
SIRT5 inh: SIRT5 desuccinylase inhibitors, primary screen, biochemical, fluorescence imaging, single point, set 5 | inhibition, % at 15 µM | Purified SirT5, succinyl-peptide AMC, trypsin-coupled fluorescence | AID 652115, 2013 | 1.1% of 330,000 active | NAD-dependent protein deacylase sirtuin-5, mitochondrial (Homo sapiens), Q9NXA8; in the data active = inhibition above about 15%
Target sequence (Q9NXA8 whole entry, looked up): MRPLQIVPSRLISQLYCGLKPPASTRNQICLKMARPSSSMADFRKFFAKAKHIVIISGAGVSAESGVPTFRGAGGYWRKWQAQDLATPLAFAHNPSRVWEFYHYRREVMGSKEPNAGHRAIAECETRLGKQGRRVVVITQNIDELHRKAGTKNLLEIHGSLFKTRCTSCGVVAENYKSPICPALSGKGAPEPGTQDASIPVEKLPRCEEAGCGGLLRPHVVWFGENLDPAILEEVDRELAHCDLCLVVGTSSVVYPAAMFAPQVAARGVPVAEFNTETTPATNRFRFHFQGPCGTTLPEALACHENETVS
Large screens that a line does not name were inactive; ! = not active in a repeat.

CN(C)CC(=O)N1[C@@H]2c3cccc(=O)n3C[C@@H]2[C@@H](CO)[C@@H]1C(=O)NCc1ccccc1F	none (no result: NSD2 inh, PfHsp90 set2, ARNT-TACC3 inh)
C[C@@H]1CN([C@H](C)CO)S(=O)(=O)c2ccc(C3=CCCC3)cc2O[C@@H]1CN(C)Cc1cccc(C(=O)O)c1	none (no result: NSD2 inh, PfHsp90 set2)
COc1ccc(NC(=O)N(C)C[C@@H]2Oc3ccc(NC(=O)NC(C)C)cc3CC(=O)N([C@@H](C)CO)C[C@H]2C)cc1	none (no result: NSD2 inh, PfHsp90 set2, ARNT-TACC3 inh)
O=C(N[C@@H]1CC[C@@H](CCn2cc(-c3ccccn3)nn2)O[C@H]1CO)c1ccncc1	ARNT-TACC3 inh 61.9 (no result: NSD2 inh, PfHsp90 set2)
COCc1cn(CC[C@@H]2CC[C@@H](NC(=O)c3ccncc3)[C@@H](CO)O2)nn1	none (no result: NSD2 inh, PfHsp90 set2)
C[C@H]1CN([C@@H](C)CO)C(=O)c2cc(NC(=O)Cn3cnnn3)ccc2O[C@H]1CN(C)Cc1ccncc1	none (no result: NSD2 inh, PfHsp90 set2)
C[C@H]1CN([C@@H](C)CO)S(=O)(=O)c2ccc(/C=C/c3ccccc3)cc2O[C@H]1CN(C)C(=O)Nc1cc(F)ccc1F	SIRT5 inh 22.3 (no result: NSD2 inh, PfHsp90 set2)
C[C@H](CO)N1C[C@H](C)[C@H](CN(C)C(=O)Nc2ccc(C(F)(F)F)cc2)OCCCC[C@H](C)Oc2ccc(NC(=O)Nc3ccc(F)cc3)cc2C1=O	SIRT5 inh 16.7 (no result: NSD2 inh, PfHsp90 set2)
C[C@H](CO)N1C[C@H](C)[C@@H](CN(C)Cc2ccc(-c3ccccc3)cc2)Oc2ncc(C#C[C@@H](C)O)cc2C1=O	SIRT5 inh 17! (no result: NSD2 inh, PfHsp90 set2)
Cc1ccc(NC(=O)N2C3CCCC2CC(NC(=O)C(C)(C)C)C3)cc1 (stereo unspecified)	none
CCC(=O)N(C)C[C@@H]1Oc2ncc(-c3ccc(C)cc3)cc2C(=O)N([C@H](C)CO)C[C@H]1C	none (no result: NSD2 inh, PfHsp90 set2)
CCCn1c(=O)c2sccc2n2c(CCCC(=O)NCc3ccco3)nnc12	CASP6 VEID inh 58.1
COCCN(C(=O)c1cc2c(s1)CCC2)c1c(N)n(CC(C)C)c(=O)[nH]c1=O	CASP6 VEID inh 52.3
O=C(Nc1cc([N+](=O)[O-])ccc1O)c1ccc2c(c1)C(=O)N(Cc1ccco1)C2=O	CASP6 VEID inh 42
O=C(C[C@H]1CC[C@@H](NC(=O)Nc2ccccc2F)[C@@H](CO)O1)NCc1ccc(F)cc1	none (no result: NSD2 inh, PfHsp90 set2, ARNT-TACC3 inh)
Cc1[nH]c(=O)[nH]c(=O)c1/C=N/NC(=O)CCCCCNC(=O)OC(C)(C)C	none
COC(=O)c1ccccc1NC(=O)CN(c1cc(OC)ccc1OC)S(C)(=O)=O	none (no result: CASP6 VEID inh, SIRT5 inh)
C[C@@H]1CN([C@@H](C)CO)C(=O)c2cc(-c3cccc(F)c3)cnc2O[C@@H]1CN(C)C(=O)C1CCCCC1	none (no result: NSD2 inh, PfHsp90 set2)
O=C(CSc1nnc(NC(=O)c2ccco2)s1)Nc1cccc(F)c1	SIRT5 inh 21.9
CCN(CC)C(=N)/C(C#N)=N/Nc1ccccc1	SIRT5 inh 16.8 (no result: PfHsp90 set2, ARNT-TACC3 inh)
Cc1noc(C)c1NC(=O)Nc1ccc2c(c1)C(=O)N(C)[C@@H]1CC[C@@H](CC(=O)NCc3ccc(Cl)cc3)O[C@H]1CO2	none (no result: NSD2 inh, PfHsp90 set2)
CCOC(=O)c1ccccc1NC(=O)CSc1ccc(-c2ccccn2)nn1	ARNT-TACC3 inh 64.4
C[C@H](CO)N1C[C@H](C)[C@H](CN(C)Cc2cccc(C(F)(F)F)c2)Oc2ncc(C#Cc3ccccc3)cc2C1=O	SIRT5 inh 29 (no result: NSD2 inh, PfHsp90 set2)
COc1ccc(NC(=O)N[C@@H]2CC[C@@H](CCn3cc(-c4ccccn4)nn3)O[C@@H]2CO)cc1	ARNT-TACC3 inh 47.8 (no result: NSD2 inh, PfHsp90 set2)
COc1ccc(S(=O)(=O)Nc2ccc3c(c2)C(=O)N([C@@H](C)CO)C[C@@H](C)[C@H](CN(C)S(=O)(=O)c2ccc(Cl)cc2)OCCCC[C@H](C)O3)cc1	none (no result: NSD2 inh, PfHsp90 set2)
CC=Cc1ccc2n(c1=O)C[C@@H]1[C@@H](CO)[C@H](C(=O)NC3CCCC3)N[C@H]21 (mixture of isomers)	none (no result: NSD2 inh, PfHsp90 set2, ARNT-TACC3 inh)
COc1cccc(-c2ccc3n(c2=O)C[C@H]2[C@H](CO)[C@@H](C(=O)NCCN4CCCCC4)N(C)[C@@H]32)c1	none (no result: NSD2 inh, PfHsp90 set2)
COc1ccc(NC(=O)c2c(NC(=O)CNCc3ccco3)sc3c2CCC3)cc1	none (no result: CASP6 VEID inh, SIRT5 inh)
O=[N+]([O-])c1cccc(C=NNc2ccc3ccccc3n2)c1O	PfHsp90 set2 137.1, ARNT-TACC3 inh 71.9 (no result: NSD2 inh)
Cc1cccc(OCC(=O)NNC(=O)C2CCCCC2C(=O)O)c1 (stereo unspecified)	SIRT5 inh 37.2
O=C(Cn1cncn1)NCCCc1ccccc1	CASP6 VEID inh 75.5 (no result: PfHsp90 set2, SIRT5 inh)
NC(=O)c1ccc(C(F)(F)F)cn1	SIRT5 inh 32.2 (no result: ARNT-TACC3 inh)
C[C@H]1CN([C@@H](C)CO)S(=O)(=O)c2ccc(/C=C/c3ccccc3)cc2O[C@@H]1CN(C)C(=O)Nc1ccc(F)cc1	SIRT5 inh 27.7 (no result: NSD2 inh, PfHsp90 set2)
NC1=NN=C(c2ccc3c(c2)OCCO3)CS1	SIRT5 inh 15
O=C(NCCc1ccccc1)c1cccc2c(-c3ccc(F)c(F)c3)coc12	CASP6 VEID inh 45 (no result: PfHsp90 set2, ARNT-TACC3 inh)
CCCCOc1ccc(C(O)C(CN2CCOCC2)c2ccccc2)cc1 (stereo unspecified)	SIRT5 inh 15
COc1ccc(CCNC(=O)C2CCN(S(=O)(=O)c3ccc4nc5c(c(C(=O)O)c4c3)CCCC5)CC2)cc1OC	none
CCC(=O)N1CC(=O)N2[C@H](CO)[C@H](c3ccc(C#CCc4ccccc4)cc3)[C@@H]2C1	none (no result: NSD2 inh, PfHsp90 set2, ARNT-TACC3 inh)
O=C(C[C@@H]1CC[C@H](NC(=O)Nc2ccccc2F)[C@@H](CO)O1)NCc1ccc(F)cc1	none (no result: NSD2 inh, PfHsp90 set2, ARNT-TACC3 inh)
CN(C)CC(=O)N[C@H]1CC[C@H](CC(=O)O)O[C@@H]1CO	none (no result: NSD2 inh, PfHsp90 set2, ARNT-TACC3 inh)
CO/N=C/c1ccc(Oc2ccc([N+](=O)[O-])cc2[N+](=O)[O-])c(OC)c1	none (no result: CASP6 VEID inh, SIRT5 inh)
CC(C)c1ccc2[nH]c3c(c2c1)[C@@H]1CCN2C(=O)CCC[C@H](C3)[C@H]12	SIRT5 inh 35 (no result: NSD2 inh)
N#C/C(=N\Nc1ccccc1)C(=N)N1CCCCC1	none (no result: CASP6 VEID inh, SIRT5 inh)
O=C(Nc1ccc(N2CCOCC2)c(Cl)c1)c1ccc(Cl)cc1	none (no result: NSD2 inh)
CCCC#Cc1ccc2c(c1)[C@@H]1[C@@H](CCN1C(=O)C1CCCCC1)[C@@H](CO)N2	none (no result: NSD2 inh, PfHsp90 set2, ARNT-TACC3 inh)
CC(C)N(C(=O)COC(=O)[C@H](C)NC(=O)c1ccco1)c1ccccc1	SIRT5 inh 31
CCC(=O)N(C)C[C@@H]1Oc2ncc(C#CC3(O)CCCC3)cc2C(=O)N([C@H](C)CO)C[C@@H]1C	none (no result: NSD2 inh, PfHsp90 set2)

Screening results from PubChem.
